The record followed here is PubChem BioAssay (NCI).

This is part of a sample that, as a whole, favours compounds with a hit. Of some 83,000 tested, about 20% had one in any assay.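 Plates (96-well) were seeded with cells, treated with compound at one concentration, and incubated for 48 hours before percent growth was determined.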 Unmarked numbers belong to inactive results. Calls of active or inactive are those of the source. How the source made its calls: active means growth percent below 10; inactive means the rest.

Assay in all cases: NCI-60 one-dose screen, 48 h (100 = growth as untreated, 0 = no growth, -100 = all killed)
Common to all, as to conditions: 10 µM unless noted

Assay [1] concerns DU-145 prostate.
Assay [2] has as its system K-562 leukemia.
Assay [3] concerns MALME-3M melanoma.
In assay [4] the test system is MDA-MB-231 breast.
In assay [5] the test system is RXF 393 renal.
The test system of assay [6] is SF-268 CNS.
In assay [7] the test system is SF-295 CNS.
In assay [8] the test system is SF-539 CNS.
Assay [9] relates to UACC-257 melanoma.
The test system of assay [10] is M14 melanoma.

As for `CC(=O)NNC(=O)c1sc(NC(C)=O)nc1C`, the growth in [1] is 113%; in assay [2], 61.4%; in assay [3], 168%; in assay [4], 100%; in assay [5], 112%; in [6] it was 93.2%. The growth in assay [7] was 106%; in assay [8] it was 97.8%; in assay [9] it was 105%; in assay [10], 115%.

Consider `O=c1[nH]c2cc(O)ccc2n2cc3c(F)cccc3c12`, for which the growth in [1] is 33.9%; in assay [2] it was 24.3%; in assay [3] it was 40.3%; in assay [4], 52.4%; in assay [5], 4.74% (active); in assay [6], 19.4%. Also, the growth in assay [7] was 15.4%; in assay [8], 16.6%; in assay [9], 51.2%; in [10], 25.2%.

Turning to `Cc1cc2c(-c3nc4ccccc4n3C)c(O)c(O)cc2c(O)c1-c1c(C)cc2c(-c3nc4ccccc4n3C)c(O)c(O)cc2c1O`, the growth in assay [1] was 43.5%; in assay [2] it was 37.5%; in assay [3], 86.1%; in [4], 57.3%; in assay [5], 62.7%; in [6] it was 38.5%. The growth in assay [7] is 26%; in [8] it was 22.1%; in assay [9], 82.9%; in assay [10] it was 34.9%.

`C#CCCCCCCC[C@@H]1OC(=O)[C@H]([C@@H](C)CC)NC(=O)[C@@H]([C@@H](C)CC)NC(=O)CC(=O)[C@@H]1C`: the growth is 106% in assay [1]; 92.5% in assay [2]; 94.7% in assay [3]; 85.7% in [4]; 101% in [5]; 94.8% in assay [6]. Moreover, the growth in assay [7] is 98.6%; in assay [8] it was 96.2%; in [9], 121%; in assay [10], 93.3%.

`CC(O)CN(CC(C)O)N(CC(C)O)CC(C)O` (stereo not given): the growth in [1] is 111%; in assay [2], 108%; in assay [3], 108%; in assay [4], 105%; in assay [5], 105%; in assay [6], 110%. The growth was 101% in assay [7], 105% in [8], 90.5% in [9] and 100% in assay [10].

Consider `Cc1ccc(C(=O)Nc2ccc(CN3CCN(C)CC3)c(C(F)(F)F)c2)cc1C#Cc1cnc(N)c2ccc(F)cc12`, for which the growth in assay [1] was -91.7% (active); in [2] it was -78.2% (active); in assay [3], -88.4% (active); in assay [4], -90.7% (active); in [5], -90.8% (active); in [6] it was -75.2% (active). Also, the growth in [7] is -76.9% (active); in assay [8], -92.5% (active); in [9] it was -60.9% (active); in assay [10], -83.1% (active).

Turning to `c1ccc(Nc2ccccn2)cc1`, the growth in assay [1] was 111%; in assay [2], 89.5%; in [3], 103%; in [4] it was 96.6%; in assay [5], 113%; in [6], 115%. In addition, the growth in [7] is 102%; in assay [8], 99.5%; in [9], 104%; in assay [10], 107%.

Turning to `COC(=O)c1ccc2[nH]c(O)c(C(=Nc3ccc(N(C)C(=O)CN4CCN(C)CC4)cc3)c3ccc([N+](=O)[O-])cc3)c2c1`, the growth is 47.3% in assay [1]; 1.99% (active) in assay [2]; -1.29% (active) in [3]; 70.2% in assay [4]; 33.9% in [5]; 45.3% in assay [6]. The growth in assay [7] was 55.2%; in assay [8], 38.9%; in [9] it was 85.4%; in [10] it was 32.1%.

With `CC(C)(CNC1CCCCC1)OC(=O)c1ccccc1`, the growth in assay [1] was 104%; in assay [2] it was 94.1%; in [3], 99.2%; in assay [4], 110%; in assay [5], 102%; in assay [6], 107%. The growth was 94.1% in assay [7], 108% in assay [8], 110% in [9] and 102% in assay [10].

For `CC(=O)Nc1nc(C)c(C(=O)N/N=C/N2CCOCC2)s1`, the growth in [1] is 109%; in [2] it was 174%; in assay [3] it was 114%; in assay [4] it was 109%; in assay [5], 119%; in assay [6], 103%. In addition, the growth in assay [7] is 110%; in [8], 105%; in assay [9], 118%; in assay [10] it was 113%.

Take `O=C(/C(Br)=C/c1ccccc1)c1ccccc1`: the growth in [1] is 64.1%; in assay [2] it was -1.65% (active); in assay [3], -36.9% (active); in [4] it was 42.6%; in [5], -58.2% (active); in assay [6], 78.9%. The growth is 103% in [7], -41.7% (active) in assay [8], -5.24% (active) in [9] and -95.4% (active) in assay [10].

Turning to `Cc1ccc(C(C)C)c(OCc2ccc(C(=O)N/N=C/c3cccc(O)c3O)cc2)c1`, the growth is 33.6% in assay [1]; 4.92% (active) in [2]; 29.6% in assay [3]; 41.1% in assay [4]; 48.3% in assay [5]; 25.6% in [6]. Further, the growth in assay [7] was 36.1%; in assay [8], 26%; in [9] it was 58.8%; in assay [10] it was 18.1%.

On to `N#Cc1ccc(OCc2nc(N)nc(N)c2-c2ccc(Cl)c(Cl)c2)cc1`, for which the growth in assay [1] was 34.3%; in [2], 12.6%; in [3], 49.5%; in [4], 50.7%; in assay [5], 46%; in assay [6], 33.6%. The growth in assay [7] is 3.74% (active); in assay [8], 22.7%; in assay [9], 22.8%; in [10] it was 27.6%.

On to `CCN(CC)c1ccc2nc3ccc(N=Nc4ccc(O)cc4)cc3[n+](-c3ccccc3)c2c1`, for which the growth was 82.1% in assay [1]; 18.2% in assay [2]; 35.4% in [3]; 20.9% in assay [4]; 30.6% in [5]; 81% in assay [6]. Besides, the growth in assay [7] was 66.8%; in [8] it was 89.5%; in assay [9], -1.57% (active); in [10], 61.3%.
